# Experimental data taken from PubChem BioAssay (EPA / NIEHS).
# Results filed as inconclusive are left out. More than one record can exist for a structure, and the calls need not agree. Activity calls are given as the source filed them. The calls were made as follows: active = hit-call score of the fitted dose curve at least 0.9, where 1 is the maximum; inconclusive = response in the unintended direction; inactive = score below 0.9.
# Columns and labels:
# [1] = target: Cellular tumor antigen p53 (Homo sapiens) (UniProt P04637); test: TOX21_p53_BLA_p4_ratio: Tox21 HCT-116 p53 Agonism Beta-lactamase Assay, Ratio, Phase 4 (AID 2283601)
# Sequence of Cellular tumor antigen p53 (Homo sapiens) (P04637 whole entry, looked up): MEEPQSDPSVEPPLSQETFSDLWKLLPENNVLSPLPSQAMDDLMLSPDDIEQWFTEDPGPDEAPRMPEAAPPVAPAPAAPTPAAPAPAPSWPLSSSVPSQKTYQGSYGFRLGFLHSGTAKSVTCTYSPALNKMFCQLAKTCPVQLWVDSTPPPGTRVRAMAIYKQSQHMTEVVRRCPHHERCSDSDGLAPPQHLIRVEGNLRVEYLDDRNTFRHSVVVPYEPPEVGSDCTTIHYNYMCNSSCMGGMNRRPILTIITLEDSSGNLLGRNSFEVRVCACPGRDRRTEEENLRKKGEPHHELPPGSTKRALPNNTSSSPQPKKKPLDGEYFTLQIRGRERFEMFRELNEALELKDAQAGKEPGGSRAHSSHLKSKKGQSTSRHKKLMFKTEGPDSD
# Method in brief: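 HCT-116 p53 beta-lactamase reporter cells (4000/well) preincubated 5 h, then compound (217-fold dilution of DMSO stock) for 16 h at 37C. CCF4-AM substrate added 2 h at room temperature; 460/530 nm emission ratio fitted upward versus DMSO.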
# [2] = Tanguay_ZF_120hpf_MORT_legacy: (Legacy) Oregon State University Tanguay Lab 120 Hour Post-fertilization zebrafish Assay for Mortality (AID 2283633);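 as to AC50: fitted as increase in binary mortality versus DMSO negative control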
# Method in brief: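 Mortality endpoint from a multiplexed whole-embryo zebrafish screen. Dechorionated wild-type embryos received compound at 6 hpf and remained under static exposure at 28C until 120 hpf, with death noted as a present/absent call.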
# [3] = Tanguay_ZF_120hpf_YSE_legacy: (Legacy) Oregon State University Tanguay Lab 120 Hour Post-fertilization zebrafish Assay for Yolk Sac Edema (AID 2283634);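 as to AC50: actives raise the incidence of yolk sac edema above the DMSO baseline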
# Method in brief: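 Readout: presence or absence of yolk sac edema at 120 hpf, fitted upward against DMSO controls. Exposure ran statically from 6 hpf in dechorionated embryos kept at 28C.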
# [4] = Tanguay_ZF_120hpf_SNOU_legacy: (Legacy) Oregon State University Tanguay Lab 120 Hour Post-fertilization zebrafish Assay for Snout Malformation (AID 2283637)
# Method in brief: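 Dechorionated tropical 5D wild-type zebrafish embryos exposed statically from 6 to 120 hpf at 28C, one per well, in 0.64% DMSO. Snout malformation scored as present/absent by brightfield at 120 hpf; dead embryos not scored.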
# [5] = Tanguay_ZF_120hpf_JAW_legacy: (Legacy) Oregon State University Tanguay Lab 120 Hour Post-fertilization zebrafish Assay for Jaw Malformation (AID 2283638);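 as to AC50: active means more embryos with jaw malformation than DMSO controls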
# Method in brief: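 Static waterborne exposure of dechorionated wild-type (Tropical 5D) zebrafish from 6 to 120 hpf at 28C, 0.64% DMSO vehicle; 5uM trimethyltin chloride served as positive control. Jaw morphology recorded as binary at 120 hpf.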
# [6] = Tanguay_ZF_120hpf_OTIC_legacy: (Legacy) Oregon State University Tanguay Lab 120 Hour Post-fertilization zebrafish Assay for Otic Vesicle Malformation (AID 2283639)
# Method in brief: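 Otic vesicle malformation is read as a yes/no morphology call at 120 hpf. Exposure is static at 28C with 0.64% (vol/vol) DMSO; embryos that die are excluded from non-mortality endpoints.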
# [7] = Tanguay_ZF_120hpf_PE_legacy: (Legacy) Oregon State University Tanguay Lab 120 Hour Post-fertilization zebrafish Assay for Pericardial Edema (AID 2283640);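 as to AC50: potency for increased incidence of pericardial edema versus DMSO baseline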
# Method in brief: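 Read-out is the presence or absence of pericardial edema at 120 hpf under brightfield, with gain of signal fitted against DMSO controls. Larvae (5D wild-type) were statically exposed at 28C with 0.64% final DMSO.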
# [8] = Tanguay_ZF_120hpf_BRAI_legacy: (Legacy) Oregon State University Tanguay Lab 120 Hour Post-fertilization zebrafish Assay for Brain Malformation (AID 2283641)
# Method in brief: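 Brain malformation in Tropical 5D zebrafish was recorded as a binary endpoint after static compound exposure from early development to 120 hpf at 28C. Activity was analysed against DMSO as negative control.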
# [9] = Tanguay_ZF_120hpf_AXIS_legacy: (Legacy) Oregon State University Tanguay Lab 120 Hour Post-fertilization zebrafish Assay for Body Axis Malformation (AID 2283635);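 as to AC50: potency for an increased fraction of larvae scored with body axis malformation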
# Method in brief: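 Static 6–120 hpf chemical exposure of dechorionated wild-type 5D zebrafish, one per well at 28C; morphology endpoint scored binary at 120 hpf relative to DMSO control.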
# [10] = Tanguay_ZF_120hpf_EYE_legacy: (Legacy) Oregon State University Tanguay Lab 120 Hour Post-fertilization zebrafish Assay for Eye Malformation (AID 2283636);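 also: binary presence or absence of eye malformation scored by brightfield in 120 hpf larvae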
# Method in brief: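 Dechorionated Tropical 5D zebrafish embryos, one per well from 6 hpf, static exposure to 120 hpf at 28C, 0.64% DMSO. Eye malformation scored present/absent by brightfield; dead embryos not scored.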
structure (smiles),measurement,setting,value
CC1(C)C(C=C(Cl)Cl)C1C(=O)OC(C#N)c1cccc(Oc2ccccc2)c1 (stereo not drawn),outcome,[1],inactive
same,outcome,[2],inactive
same,AC50,[3],1.7 µM (active)
same,AC50,[4],1.53 µM (active)
same,AC50,[5],1.66 µM (active)
same,outcome,[6],inactive
same,AC50,[7],1.66 µM (active)
same,outcome,[8],inactive
CCOP(=O)(OCC)Oc1nc(Cl)c(Cl)cc1Cl,AC50,[1],61.7 µM (active)
same,AC50,[2],0.887 µM (active)
same,outcome,[3],inactive
same,outcome,[9],inactive
same,outcome,[10],inactive
same,outcome,[4],inactive
same,outcome,[5],inactive
same,outcome,[6],inactive
same,outcome,[7],inactive
same,outcome,[8],inactive
CO/N=C(/C1=NOCCO1)c1ccccc1Oc1ncnc(Oc2ccccc2Cl)c1F,outcome,[1],inactive
same,AC50,[2],2.4 µM (active)
same,outcome,[3],inactive
same,outcome,[10],inactive
same,outcome,[5],inactive
same,AC50,[7],0.936 µM (active)
same,outcome,[8],inactive
N#Cc1c[nH]cc1-c1cccc2c1OC(F)(F)O2,AC50,[1],6.17 µM (active)
same,AC50,[2],25.9 µM (active)
same,outcome,[3],inactive
same,outcome,[9],inactive
same,outcome,[4],inactive
same,outcome,[5],inactive
same,outcome,[7],inactive
same,outcome,[8],inactive
CC(C)C1(C)N=C(c2ncccc2C(=O)O)NC1=O (stereo not drawn),outcome,[1],inactive
same,outcome,[2],inactive
same,outcome,[3],inactive
same,outcome,[9],inactive
same,outcome,[4],inactive
same,outcome,[5],inactive
same,outcome,[6],inactive
same,outcome,[7],inactive
same,outcome,[8],inactive
CN/C(=N\[N+](=O)[O-])NCc1cnc(Cl)s1,outcome,[1],inactive
same,outcome,[2],inactive
same,outcome,[3],inactive
same,outcome,[10],inactive
same,outcome,[4],inactive
same,outcome,[5],inactive
same,outcome,[6],inactive
same,outcome,[7],inactive
same,outcome,[8],inactive
COC(=O)c1c(C(F)F)nc(C(F)(F)F)c(C2=NCCS2)c1CC(C)C,outcome,[1],inactive
same,outcome,[2],inactive
same,outcome,[3],inactive
same,outcome,[4],inactive
same,outcome,[5],inactive
same,outcome,[6],inactive
same,outcome,[7],inactive
same,outcome,[8],inactive
COCC(C)N(C(=O)CCl)c1c(C)csc1C (stereo not drawn),outcome,[1],inactive
same,AC50,[2],36.4 µM (active)
same,AC50,[3],18.3 µM (active)
same,AC50,[10],24.8 µM (active)
same,AC50,[4],8.23 µM (active)
same,AC50,[5],25.6 µM (active)
same,AC50,[6],8.94 µM (active)
same,AC50,[7],31 µM (active)
same,AC50,[8],8.88 µM (active)
COCC(=O)N(c1c(C)cccc1C)C(C)C(=O)OC (stereo not drawn),outcome,[1],inactive
same,outcome,[2],inactive
same,outcome,[3],inactive
same,outcome,[9],inactive
same,outcome,[4],inactive
same,outcome,[5],inactive
same,outcome,[7],inactive
same,outcome,[8],inactive
C=C(C)CN(CC)c1c([N+](=O)[O-])cc(C(F)(F)F)cc1[N+](=O)[O-],AC50,[1],0.000117 µM (active)
same,outcome,[2],inactive
same,outcome,[3],inactive
same,outcome,[4],inactive
same,outcome,[5],inactive
same,outcome,[6],inactive
same,outcome,[7],inactive
same,outcome,[8],inactive
CCOC(=O)C(C)OC(=O)c1cc(Oc2ccc(C(F)(F)F)cc2Cl)ccc1[N+](=O)[O-] (stereo not drawn),outcome,[1],inactive
same,outcome,[2],inactive
same,outcome,[3],inactive
same,outcome,[9],inactive
same,outcome,[10],inactive
same,outcome,[6],inactive
same,outcome,[7],inactive
same,outcome,[8],inactive
CC(C)N1C(=O)N(c2ccccc2)CSC1=NC(C)(C)C,AC50,[1],87.2 µM (active)
same,outcome,[2],inactive
same,outcome,[3],inactive
same,outcome,[9],inactive
same,outcome,[4],inactive
same,outcome,[5],inactive
same,outcome,[6],inactive
same,outcome,[7],inactive
COC(=O)NS(=O)(=O)c1ccc(N)cc1,outcome,[1],inactive
same,outcome,[2],inactive
same,outcome,[3],inactive
same,outcome,[10],inactive
same,outcome,[4],inactive
same,outcome,[5],inactive
same,outcome,[7],inactive
same,outcome,[8],inactive
COC(=O)NC(=S)Nc1ccccc1NC(=S)NC(=O)OC,outcome,[1],inactive
same,outcome,[2],inactive
same,AC50,[3],47.7 µM (active)
same,AC50,[4],50.3 µM (active)
same,outcome,[5],inactive
same,outcome,[6],inactive
same,AC50,[7],52.6 µM (active)
N#Cc1c(Cl)cccc1Cl,outcome,[1],inactive
same,outcome,[2],inactive
same,outcome,[3],inactive
same,outcome,[9],inactive
same,outcome,[4],inactive
same,outcome,[5],inactive
same,outcome,[6],inactive
same,outcome,[7],inactive
same,outcome,[8],inactive
CS(=O)(=O)c1ccc(C(=O)C2C(=O)CCCC2=O)c([N+](=O)[O-])c1,outcome,[1],inactive
same,outcome,[2],inactive
same,outcome,[3],inactive
same,outcome,[9],inactive
same,outcome,[4],inactive
same,outcome,[5],inactive
same,outcome,[6],inactive
same,outcome,[7],inactive
same,outcome,[8],inactive
CCN(CC)C(=O)C(C)Oc1cccc2ccccc12 (stereo not drawn),outcome,[1],inactive
same,outcome,[2],inactive
same,AC50,[3],55 µM (active)
same,outcome,[9],inactive
same,outcome,[10],inactive
same,outcome,[4],inactive
same,outcome,[5],inactive
same,outcome,[6],inactive
same,outcome,[7],inactive
same,outcome,[8],inactive
COP(=O)(OC)O/C(C)=C/C(=O)N(C)C,outcome,[1],inactive
same,outcome,[2],inactive
same,outcome,[3],inactive
same,outcome,[9],inactive
same,outcome,[4],inactive
same,outcome,[5],inactive
same,outcome,[6],inactive
same,outcome,[7],inactive
same,outcome,[8],inactive
COc1ccc(-c2ccccc2)cc1NNC(=O)OC(C)C,outcome,[1],inactive
same,outcome,[2],inactive
same,outcome,[3],inactive
same,outcome,[9],inactive
same,outcome,[4],inactive
same,outcome,[5],inactive
same,outcome,[6],inactive
same,outcome,[7],inactive
same,outcome,[8],inactive
O=C(Nc1ccccc1-c1ccc(Cl)cc1)c1cccnc1Cl,outcome,[1],inactive
same,outcome,[2],inactive
same,outcome,[3],inactive
same,outcome,[10],inactive
same,outcome,[4],inactive
same,outcome,[5],inactive
same,outcome,[6],inactive
same,outcome,[7],inactive
same,outcome,[8],inactive
N#CN=C1SCCN1Cc1ccc(Cl)nc1,outcome,[1],inactive
same,outcome,[2],inactive
same,outcome,[3],inactive
same,outcome,[4],inactive
same,outcome,[5],inactive
same,outcome,[6],inactive
same,outcome,[7],inactive
same,outcome,[8],inactive
CCCCOCN(C(=O)CCl)c1c(CC)cccc1CC,AC50,[1],66 µM (active)
same,outcome,[2],inactive
same,outcome,[3],inactive
same,outcome,[4],inactive
same,outcome,[5],inactive
same,outcome,[6],inactive
same,outcome,[7],inactive
same,outcome,[8],inactive
CCOP(=S)(OCC)Oc1nc(Cl)n(C(C)C)n1,outcome,[1],inactive
same,outcome,[2],inactive
same,AC50,[3],37.4 µM (active)
same,AC50,[9],14.4 µM (active)
same,outcome,[4],inactive
same,outcome,[5],inactive
same,outcome,[7],inactive
same,outcome,[8],inactive
Cc1c(COC(=O)[C@@H]2[C@H](/C=C(\Cl)C(F)(F)F)C2(C)C)cccc1-c1ccccc1,outcome,[1],inactive
same,outcome,[2],inactive
same,outcome,[3],inactive
same,outcome,[9],inactive
same,outcome,[4],inactive
same,outcome,[5],inactive
same,outcome,[6],inactive
same,outcome,[7],inactive
same,outcome,[8],inactive
CC(C)NC(=O)N1CC(=O)N(c2cc(Cl)cc(Cl)c2)C1=O,outcome,[1],inactive
same,outcome,[2],inactive
same,outcome,[3],inactive
same,outcome,[9],inactive
same,outcome,[4],inactive
same,outcome,[5],inactive
same,outcome,[6],inactive
same,outcome,[7],inactive
same,outcome,[8],inactive
Cc1ccc(N=CN(C)C=Nc2ccc(C)cc2C)c(C)c1,outcome,[1],inactive
same,outcome,[2],inactive
same,outcome,[3],inactive
same,outcome,[9],inactive
same,outcome,[4],inactive
same,outcome,[6],inactive
same,outcome,[7],inactive
same,outcome,[8],inactive
O=C1C2CC=CCC2C(=O)N1SC(Cl)(Cl)Cl (stereo not drawn),AC50,[1],10.3 µM (active)
same,outcome,[1],inactive
same,AC50,[2],25.1 µM (active)
same,outcome,[3],inactive
same,outcome,[4],inactive
same,outcome,[5],inactive
same,outcome,[6],inactive
same,outcome,[7],inactive
same,outcome,[8],inactive
CC(C)Nc1nc(Cl)nc(NC(C)C)n1,outcome,[1],inactive
same,outcome,[2],inactive
same,outcome,[3],inactive
same,outcome,[10],inactive
same,outcome,[4],inactive
same,outcome,[5],inactive
same,outcome,[6],inactive
same,outcome,[7],inactive
same,outcome,[8],inactive
COP(=S)(OC)Oc1ccc([N+](=O)[O-])c(C)c1,outcome,[1],inactive
same,outcome,[2],inactive
same,outcome,[3],inactive
same,outcome,[10],inactive
same,outcome,[4],inactive
same,outcome,[5],inactive
same,outcome,[6],inactive
same,outcome,[7],inactive
same,outcome,[8],inactive
COP(=S)(OC)SCn1nnc2ccccc2c1=O,AC50,[1],43.5 µM (active)
same,outcome,[1],inactive
same,outcome,[2],inactive
same,outcome,[3],inactive
same,outcome,[4],inactive
same,outcome,[5],inactive
same,outcome,[6],inactive
same,outcome,[7],inactive
same,outcome,[8],inactive
CCCCC(O)(Cn1cncn1)c1ccc(Cl)cc1Cl (stereo not drawn),AC50,[1],87 µM (active)
same,outcome,[2],inactive
same,outcome,[3],inactive
same,outcome,[9],inactive
same,outcome,[4],inactive
same,outcome,[5],inactive
same,outcome,[6],inactive
same,outcome,[7],inactive
CCNP(=S)(OC)O/C(C)=C/C(=O)OC(C)C (stereo not drawn),outcome,[1],inactive
same,outcome,[2],inactive
same,outcome,[3],inactive
same,outcome,[10],inactive
same,outcome,[4],inactive
same,outcome,[5],inactive
same,outcome,[6],inactive
same,outcome,[7],inactive
same,outcome,[8],inactive
CNC(=O)Oc1cccc2ccccc12,outcome,[1],inactive
same,outcome,[2],inactive
same,outcome,[3],inactive
same,outcome,[9],inactive
same,outcome,[10],inactive
same,outcome,[4],inactive
same,outcome,[5],inactive
same,outcome,[6],inactive
same,outcome,[7],inactive
same,outcome,[8],inactive
